Results taken from PubChem BioAssay (EPA / NIEHS).
The source made the active and inactive calls. The calls were made as follows: active = hit-call score of the fitted dose curve at least 0.9, where 1 is the maximum; inactive = score below 0.9.

read-out: Intercellular Adhesion Molecule 1 (ICAM1), ICAM1 (gene 3383); experiment: BSK_KF3CT_ICAM1: BioMAP Diversity Plus: KF3CT Assay for Intercellular Adhesion Molecule 1 (ICAM1) Biomarker Activity (AID 2283067); details: primary human keratinocytes with fibroblasts; actives raise or lower the signal
Method in brief: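 Dose the keratinocyte/fibroblast co-culture, wait 24 h, measure ICAM-1 by ELISA, then fit increases or decreases against DMSO. Cytotoxicity is checked in parallel cultures by SRB total-protein staining.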

SMILES | outcome | AC50
Cc1c(-c2cccnc2)c2ccccc2n1CCCCC(=O)O | inactive | 
CC[C@H]1CC[C@H](NCc2cc3c(cc2OC)[C@H]2C[C@H]2C(=O)N3C)[C@H](c2ccccc2)N1 | inactive | 
CCOCCOCCOCCO | inactive | 
Cn1c(=O)cc(Oc2ccc(F)cc2F)c2cnc(NCC(C)(C)O)nc21 | inactive | 
CC[C@H](C)C(=O)O[C@H]1C[C@@H](C)C=C2C=C[C@H](C)[C@H](CC[C@@H]3C[C@@H](O)CC(=O)O3)[C@H]21 |  | 33.6 µM (active)
CCN(C(=O)c1cc(C)cc(OC[C@H](C)Nc2ccncc2)c1)C(C)C | inactive | 
Cc1ccc(S(=O)(=O)O)cc1C | inactive | 
C[C@](N)(Cc1ccc(O)c(O)c1)C(=O)O | inactive | 
CC(C)CCCCCCOC(=O)c1ccc(C(=O)OCCCCCCC(C)C)c(C(=O)OCCCCCCC(C)C)c1 | inactive | 
O=C(O)CCN(C1(C(=O)NO)CCCC1)S(=O)(=O)c1ccc(Oc2ccc(F)cc2)cc1 | inactive | 
CC(C)CCCCCCCOC(=O)CCCCC(=O)OCCCCCCCC(C)C | inactive | 
CNCc1ccc(NC(=O)c2c[nH]c3c2C(=O)CCC3)cc1 | inactive | 
Cc1ccc(N)cc1O | inactive | 
Cc1[nH]cnc1C[C@H]1CCc2c(C)c3ccccc3n2C1=O | inactive | 
CCCCC(CC)COC(=O)c1ccc(C(=O)OCC(CC)CCCC)cc1 (centres undefined) | inactive | 
CC(C)CC(C)(O)C#CC(C)(O)CC(C)C (centres undefined) | inactive | 
O=C(O)CC(O)C(=O)O (centres undefined) | inactive | 
COc1cccc(-c2ccc(/C=C\CN3CCCCCC3)cc2Cl)c1 |  | 28.4 µM (active)
CN(C)c1ccc(N=NS(=O)(=O)O)cc1 | inactive | 
COC(=O)CC(=O)OC | inactive | 
CCOC(=O)CC(CC(=O)OCC)(OC(C)=O)C(=O)OCC | inactive | 
CC(C)=CCCC(C)=CC=O | inactive | 
O=C(OC[C@H]1O[C@@H](OC(=O)c2cc(O)c(O)c(OC(=O)c3cc(O)c(O)c(O)c3)c2)[C@H](OC(=O)c2cc(O)c(O)c(OC(=O)c3cc(O)c(O)c(O)c3)c2)[C@@H](OC(=O)c2cc(O)c(O)c(OC(=O)c3cc(O)c(O)c(O)c3)c2)[C@@H]1OC(=O)c1cc(O)c(O)c(OC(=O)c2cc(O)c(O)c(O)c2)c1)c1cc(O)c(O)c(OC(=O)c2cc(O)c(O)c(O)c2)c1 |  | 4.39 µM (active)
CC(C)=CCCC(C)CCO (centres undefined) | inactive | 
CCCCCCCCO | inactive | 
CC(C)=CCC/C(C)=C\CO | inactive | 
Clc1nc(Cl)c(Cl)c(Cl)c1Cl | inactive | 
CC(O)CN(CCN(CC(C)O)CC(C)O)CC(C)O (centres undefined) | inactive | 
CCc1cc(SCc2sc(-c3ccc(C(F)(F)F)cc3)nc2CN2CCN(c3ccc(OC)cc3)CC2)ccc1OCC(=O)O |  | 7.27 µM (active)
